# Results as given in PubChem BioAssay (NCI).
# The panel holds about 83,000 compounds, 20% with a hit somewhere; the sample as a whole holds those more often.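 How to read the values: 0–100, growth inhibition (40 = 60% inhibited); 0, no net growth; -100 to 0, cell death (-40 = 40% of starting cells died; -100 = all dead).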 Unmarked numbers belong to inactive results. Active and inactive are the calls of the source. How the source made its calls: active means growth percent below 10; inactive means the rest.
# Experiments:
# Experiment in all cases: NCI-60 one-dose screen, 48 h (100 = growth as untreated, 0 = no growth, -100 = all killed)
# NCI-H23 lung = settings: 10 µM unless noted
# NCI-H226 lung = settings: 10 µM unless noted
# NCI-H322M lung = settings: 10 µM unless noted
# HOP-62 NSCLC = settings: 10 µM unless noted
# NCI-H460 lung = settings: 10 µM unless noted
# HOP-92 NSCLC = settings: 10 µM unless noted
# NCI-H522 lung = settings: 10 µM
# 786-0 renal = settings: 10 µM unless noted
# COLO 205 colon = settings: 10 µM unless noted
# A549/ATCC NSCLC = settings: 10 µM unless noted
SMILES,growth (NCI-H23 lung),growth (NCI-H226 lung),growth (NCI-H322M lung),growth (HOP-62 NSCLC),growth (NCI-H460 lung),growth (HOP-92 NSCLC),growth (NCI-H522 lung),growth (786-0 renal),growth (COLO 205 colon),growth (A549/ATCC NSCLC)
COc1cccc2c1C(=O)c1c(O)c3c(c(O)c1C2=O)C[C@@](O)(C(C)=O)C[C@@H]3O[C@H]1C[C@H](N)[C@H](O)[C@H](C)O1,-67.3% (active),-33.1% (active),-19.9% (active),-50.2% (active),-3.01% (active),-28% (active),-89.3% (active),-9.97% (active),-85.8% (active),
OC(c1ccccc1)C(NCc1ccccc1)c1ccccc1 (stereo not given),93.5%,97.7%,97.8%,90.5%,100%,71.8%,,87.2%,,101%
O=c1ccn(C2CC=C(CO)O2)c(=O)[nH]1 (stereo not given),91.9%,95.7%,95.9%,102%,124%,38.1%,,93.4%,106%,106%
N#Cc1c(NC(=O)c2ccco2)[n+]([O-])c2ccccc2[n+]1[O-],110%,86.1%,103%,82.9%,107%,164%,,99.2%,105%,99.7%
COP(=O)(OC)C(c1ccc(O)cc1)(c1ccc(O)cc1)c1ccc(O)cc1,114%,99.7%,103%,83.3%,113%,79.3%,,82.4%,123%,99.9%
Clc1ccc2[nH]cc(-c3cncn3CCc3ccccc3)c2c1,45.6%,47.9%,65.5%,50.8%,68.5%,28%,,62.9%,44.3%,59.7%
CCSc1nc(Nc2ccc(S(=O)(=O)Nc3ccon3)cc2)c(C#N)c(-c2cccc(Br)c2)n1,101%,77.2%,74.3%,93.9%,106%,90.2%,87.3%,94.8%,117%,
COc1ccc2[nH]c(=O)c(CNc3ccc(Nc4nccc(-c5ccc(Cl)cc5)n4)cc3)cc2c1,91.5%,91.7%,87.6%,102%,93.7%,87.1%,83.8%,98%,100%,
O=c1sc2ncnc3ncn1c32,66.1%,61.4%,77.9%,41.8%,85.7%,50%,,34.6%,83.5%,104%
Cc1ccccc1NC(=O)N/C(N)=N/c1nc2ccccc2s1,31.8%,21%,39.2%,40.7%,11.7%,126%,,30.7%,,22.7%
C=CCN(/C=C/CN(CC=C)CC=C)CC=C,108%,95.7%,96.7%,97.7%,105%,91.2%,,104%,,99.6%
Nc1nc2c(nnn2Cc2ccc(Cl)c(Cl)c2)c(=O)[nH]1,104%,96.5%,82.4%,90.4%,104%,75.5%,,97.3%,98.5%,103%
CN1CCC[C@@H]1CCO[C@](C)(c1ccccc1)c1ccc(Cl)cc1,79.9%,75.5%,78.4%,75.2%,91.3%,51.6%,88%,66.5%,20%,
N#Cc1c(-c2ccc(F)cc2)n2c(nc1=O)SC(=O)C2=O,98.6%,87.2%,104%,120%,101%,96.6%,103%,100%,134%,
O=C(CSc1nnc(-c2cc(-c3ccccc3)nc3ccccc23)o1)c1ccc(Br)cc1,106%,104%,103%,101%,106%,114%,,104%,119%,105%
O=C(CC(C(=O)c1ccccc1)N1CCN(Cc2ccccc2)CC1)c1ccccc1 (stereo not given),84%,104%,112%,104%,104%,80.7%,,95.8%,70.3%,98%
COc1cnc2c(c1)C(=O)c1c-2n(CCCN2CCCC2)c(=O)c2cc(F)ccc12,-19.5% (active),-81.2% (active),4.72% (active),-16.4% (active),-47.9% (active),-5.39% (active),,-88.5% (active),-6.43% (active),-80.4% (active)
